Molecules are shown by their SMILES. Compounds without any hit were thinned out: in the full panel of roughly 83,000, 20% have a hit.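 The endpoint reported here, percent growth, reads 100 for growth as untreated, 0 for no net growth and -100 for all cells dead.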 Unmarked numbers belong to inactive results. The source made the active and inactive calls. Rule for the calls: active = growth percent below 10; inactive = the rest.

Holding throughout (assay): NCI-60 one-dose screen, 48 h (100 = growth as untreated, 0 = no growth, -100 = all killed)
Common to all, as to conditions: 10 µM unless noted

Assay [1] has as its system EKVX NSCLC.
The test system of assay [2] is SN12C renal.
In assay [3] the test system is UO-31 renal.
For assay [4], the system named is TK-10 renal.
The subject of assay [5] is ACHN renal.
Assay [6] has as its system CAKI-1 renal.
Assay [7] deals with A498 renal.
Assay [8] deals with CCRF-CEM leukemia.
The subject of assay [9] is MOLT-4 leukemia.

Regarding `Nc1n[nH]c2ccc([C@@H]3Nc4ccc5[nH]ncc5c4[C@H]4[C@H]5CCC(C5)[C@H]43)cc12`, the growth is 40.2% in assay [1]; 24.6% in assay [2]; 46.3% in [3]; 60.8% in assay [4]; 27.7% in assay [5]; 16.4% in [6]. For the same compound, the growth was -20.5% (active) in assay [7], 17% in assay [8] and 18% in [9].
Take `O=C(Nc1ccc(F)cc1F)c1cc(Cl)ccc1O`: the growth in [1] is 34.2%; in assay [2] it was 2.94% (active); in [3], -0.334% (active); in assay [4], 17.4%; in assay [5], 4.87% (active); in assay [6], -14.7% (active). In addition, the results for the growth in assay [7], in assay [8] and in assay [9] were -34.4% (active), 15.4% and 8.79% (active), respectively.
For `O=C(Nc1ccc(F)cc1F)c1cc(Br)ccc1O`, the growth in assay [1] was 8.29% (active); in assay [2], -7.89% (active); in [3], 1.12% (active); in assay [4], 2.49% (active); in assay [5], 1.37% (active); in [6], -26.3% (active). In addition, the growth in assay [7] was -49.5% (active); in assay [8] it was 10.6%; in assay [9], 0.366% (active).
Take `O=C(Nc1ccc(I)cc1F)c1cc(Br)ccc1O`: the growth in assay [1] was 6.95% (active); in [2], 3.31% (active); in assay [3], 8.84% (active); in assay [4], 1.98% (active); in assay [5] it was 4.42% (active); in assay [6], -18.9% (active). Besides, the growth in assay [7] is -62.1% (active); in assay [8], 7.25% (active); in [9], -12.2% (active).
Regarding `COc1cc(/C=C/C(=O)c2c(C)nc3ccccc3c2/C=C/c2ccccc2)cc(OC)c1OC`, the growth in [1] is 26.9%; in assay [2] it was 11.1%; in [3], 27.4%; in assay [4], 10.1%; in assay [5], -27.4% (active); in assay [6] it was 30.8%. For the same compound, the growth in [7] was 40.6%; in assay [8] it was 4.76% (active); in [9], -0.744% (active).
`O=c1oc2ccc(I)cc2c(=O)n1-c1ccc(F)cc1F`: the growth in [1] is 59.2%; in [2] it was 10.9%; in assay [3] it was 7.61% (active); in [4], 11.6%; in [5], 19.6%; in [6], -17.5% (active). Further, the growth is -43.9% (active) in [7], 17.2% in assay [8] and 13.8% in [9].
As to `CNC(=O)c1cc(Oc2ccc(CC(=O)Nc3cc(C(C)(C)C)cn3C)cc2)ccn1`, the growth in assay [1] was 75.6%; in assay [2], 68.5%; in assay [3] it was 87.4%; in assay [4] it was 108%; in assay [5] it was 66.7%; in assay [6], 56%. For the same compound, the growth in assay [7] was 53.9%; in [8], 74%; in assay [9], 69.6%.
For `O=c1oc2ccc(I)cc2c(=O)n1-c1ccc(Cl)cc1F`, the growth was 9.47% (active) in assay [1]; 2.21% (active) in assay [2]; 2.47% (active) in assay [3]; 10.5% in assay [4]; 3.57% (active) in assay [5]; -16.9% (active) in assay [6]. For the same compound, the growth in assay [7] was -68.3% (active); in assay [8], 7.77% (active); in assay [9], -11.1% (active).
Regarding `O=c1oc2ccc(F)cc2c(=O)n1-c1ccc(I)cc1F`, the growth was 9.58% (active) in assay [1]; -3.72% (active) in assay [2]; 2.62% (active) in assay [3]; 0.748% (active) in [4]; 1.58% (active) in [5]; -19.2% (active) in [6]. Moreover, the growth in assay [7] was -61.4% (active); in [8], 12%; in assay [9] it was -0.279% (active).
With `O=c1oc2ccc(Br)cc2c(=O)n1-c1ccc(Cl)cc1F`, the growth in [1] is 9.06% (active); in assay [2] it was 1.42% (active); in assay [3] it was 7.61% (active); in assay [4], 7.09% (active); in [5] it was 2.66% (active); in [6] it was -18.1% (active). Also, the results for the growth in assay [7], in assay [8] and in [9] were -69.8% (active), 6.89% (active) and -8.39% (active), respectively.
`Nc1ccc(-c2nn3c(CCC(=O)c4nc5ncccc5[nH]4)nnc3s2)c(O)c1`: the growth was 98% in assay [1]; 87.8% in assay [2]; 68.7% in [3]; 144% in assay [4]; 90.5% in [5]; 70.1% in [6]. The growth was 75.3% in assay [7], 94.1% in assay [8] and 82.8% in assay [9].
For the compound `Cc1c(C(=O)OCCO)cc(-c2ccc(Cl)cc2)n1-c1ccc(Cl)cc1Cl`, the growth in assay [1] is 63.8%; in [2], 61.1%; in [3], 69.4%; in assay [4], 101%; in assay [5], 71.4%; in [6], 63.6%. In addition, the growth is 77.3% in assay [7], 65.4% in [8] and 49.8% in assay [9].
Consider `COc1ccc(S(=O)(=O)N(Cc2ccc3c(n2)C=CC(C)(C)O3)C2CCC2)cc1OC`, for which the growth in [1] was -22.5% (active); in assay [2], 6.9% (active); in [3], -10.2% (active); in [4], -8.7% (active); in assay [5] it was 13.4%; in assay [6], -28.2% (active). The growth in assay [7] was -25.4% (active); in assay [8], -19% (active); in assay [9] it was -14.3% (active).
For the compound `CN1CCN(Cc2ccc(NC(=O)c3cncc(C#Cc4nc(N)nc5[nH]ncc45)c3)cc2C(F)(F)F)CC1`, the growth was 109% in assay [1]; 89.7% in assay [2]; 122% in assay [3]; 126% in [4]; 99.8% in assay [5]; 66.5% in [6]. Besides, the growth in assay [7] was 102%; in assay [8] it was 5.35% (active); in [9], 8.02% (active).
Regarding `COc1ccc(/C=C/C(=O)c2c(C)nc3ccccc3c2/C=C/c2ccccc2)c(OC)c1`, the growth in assay [1] is 76.9%; in assay [2], 84.3%; in assay [3] it was 61.4%; in assay [4], 123%; in assay [5], 79.5%; in assay [6], 55.9%. The figures for the growth in assay [7], in assay [8] and in assay [9] were 97.3%, 76.5% and 48.6%, respectively.
Consider `Cc1nc2ccccc2c(/C=C/c2ccccc2)c1C(=O)/C=C/c1ccc(Cl)cc1`, for which the growth in assay [1] was 39.9%; in assay [2] it was 19.7%; in assay [3], 11.1%; in assay [4], 21.9%; in assay [5] it was 14.3%; in assay [6] it was 12.6%. Besides, the figures for the growth in assay [7], in assay [8] and in assay [9] were 36.7%, 3.51% (active) and 5.62% (active), respectively.
As to `COc1ccc(N2C(=O)CC(c3cc(OC)c(OC)c(OC)c3)C3C2=NC(=O)N3C)cc1` (stereo not drawn), the growth was 102% in assay [1]; 102% in assay [2]; 89.9% in assay [3]; 103% in assay [4]; 106% in assay [5]; 95.1% in assay [6]. In addition, the growth is 102% in [7], 109% in assay [8] and 114% in [9].
In the case of `Cn1c2c(c(=O)[nH]c1=O)NC1=C(C(=O)c3ccccc31)C1(C=C(O)c3ccccc31)N2` (stereo not drawn), the growth was 95.7% in [1]; 108% in assay [2]; 77.6% in assay [3]; 134% in [4]; 89.7% in assay [5]; 86% in assay [6]. The results for the growth in assay [7], in assay [8] and in assay [9] were 143%, 107% and 121%, respectively.
In the case of `O=c1oc2ccc(Cl)cc2c(=O)n1-c1ccc(I)cc1F`, the growth is 11.4% in [1]; -1.14% (active) in [2]; 7.35% (active) in assay [3]; 11% in [4]; 4.07% (active) in assay [5]; -16.3% (active) in [6]. The growth in assay [7] was -75.5% (active); in assay [8], 7.15% (active); in [9], -28.6% (active).
As for `O=c1c2cc(F)cc(Cl)c2sc2c(Cl)nc3ccccc3c12`, the growth was 97.9% in [1]; 76.8% in [2]; 72.6% in assay [3]; 151% in [4]; 95.3% in assay [5]; 90.7% in assay [6]. Also, the growth was 103% in [7], 86.9% in assay [8] and 103% in assay [9].
For the compound `O=C1NC(=O)C(=Cc2cn(Cc3cn(Cc4ccc(Cl)cc4Cl)nn3)c3ccccc23)C(=O)N1`, the growth in [1] is 104%; in [2] it was 90.4%; in assay [3] it was 63.9%; in assay [4] it was 68.8%; in assay [5], 102%; in [6] it was 56.3%. The growth was 38.3% in assay [7], 76.4% in [8] and 84.6% in assay [9].
With `O=C(Nc1ccc(Br)cc1F)c1cc(Cl)ccc1O`, the growth in assay [1] was 8.37% (active); in assay [2] it was -5.66% (active); in assay [3], 9.99% (active); in assay [4], 0.819% (active); in [5], 0.275% (active); in [6] it was -21.3% (active). Moreover, the growth in assay [7] is -70.2% (active); in assay [8] it was 5.57% (active); in assay [9], -28.1% (active).
`O=C(COc1cc(O)c2c(=O)cc(-c3ccccc3)oc2c1)Nc1ccccc1`: the growth in assay [1] was 103%; in assay [2] it was 89.9%; in assay [3] it was 80.2%; in assay [4], 103%; in assay [5] it was 57.9%; in assay [6] it was 77.9%. The growth in assay [7] was 98.8%; in [8], 94.4%; in [9], 91.1%.
`COc1c(B(O)O)cccc1-c1nc2ccc3n[nH]c(F)c3c2c2c1CCCC2`: the growth is 93% in assay [1]; 62.6% in assay [2]; 41.5% in assay [3]; 35.7% in assay [4]; 65.9% in assay [5]; 0.82% (active) in assay [6]. Further, the values for the growth in assay [7], in assay [8] and in [9] were 65.7%, 38.8% and 37.8%, respectively.
Regarding `O=c1oc2ccc(F)cc2c(=O)n1-c1ccc(F)cc1F`, the growth was 93.5% in assay [1]; 24.9% in assay [2]; 26% in [3]; 10.4% in assay [4]; 36.3% in assay [5]; 16.4% in assay [6]. For the same compound, the results for the growth in assay [7], in assay [8] and in assay [9] were -30.5% (active), 35.9% and 22.3%, respectively.
Take `CS(=O)(=O)Nc1ccc(C(=O)NC(C(=O)NO)c2ccc(-c3cccc(F)c3)cc2)cc1` (stereo not drawn): the growth in assay [1] is 97.4%; in assay [2] it was 75.3%; in assay [3], 19.3%; in assay [4], 30.3%; in [5], 58.7%; in [6] it was 49.9%. Further, the growth in assay [7] is 95.6%; in [8] it was 95.1%; in assay [9], 103%.
With `O=C1c2cc(I)ccc2Oc2cc([N+](=O)[O-])ccc2N1c1ccc(Cl)cc1F`, the growth is 93.5% in assay [1]; 90.8% in assay [2]; 63.6% in [3]; 120% in assay [4]; 90.3% in assay [5]; 63.9% in assay [6]. Also, the growth is 91.4% in [7], 76.8% in assay [8] and 56.6% in [9].

Source of the values: PubChem BioAssay (NCI).
